The campaign covered roughly 190,000 compounds. About 810 (0.43%) were called active. Shown is part of a subset that was picked to be rich in actives. A number with no mark means an inactive call. Cut-off read from the data, not from the text of the source: active = inhibition above about 50%; inactive = the rest.

The record followed here is PubChem BioAssay AID1209 (Sanford-Burnham Center for Chemical Genomics, 2008).

For this assay, the target named is Mannose-6-phosphate isomerase (Homo sapiens) (UniProt P34949). Nature of the assay: MPI enzyme activity inhibition – biochemical, fluorescence intensity, coupled assay, primary screen (AID 1209).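 Note: plate controls were DMSO vehicle for no effect and wells lacking substrate for full effect.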 The note with it: purified PMI enzyme, at 20 µM, stronger effect = higher value.
Sequence of Mannose-6-phosphate isomerase (Homo sapiens) (P34949 whole entry, looked up): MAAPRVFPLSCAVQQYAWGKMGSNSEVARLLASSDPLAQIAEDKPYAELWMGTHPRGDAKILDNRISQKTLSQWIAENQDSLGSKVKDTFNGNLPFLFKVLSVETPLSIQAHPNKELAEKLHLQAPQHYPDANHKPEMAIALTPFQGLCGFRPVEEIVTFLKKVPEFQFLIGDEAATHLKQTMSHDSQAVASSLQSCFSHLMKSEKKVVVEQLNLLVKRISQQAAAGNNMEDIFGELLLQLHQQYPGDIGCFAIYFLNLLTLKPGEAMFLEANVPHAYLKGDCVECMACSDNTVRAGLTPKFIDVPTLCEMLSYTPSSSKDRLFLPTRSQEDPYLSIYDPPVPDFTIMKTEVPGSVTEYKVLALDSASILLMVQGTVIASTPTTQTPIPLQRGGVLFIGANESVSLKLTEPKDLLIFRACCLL
Take `COc1ccccc1-n1c(SCc2cc(=O)oc3cc(O)ccc23)nc2ccccc2c1=O`: the inhibition was 8.3%.

Take `CCOC(=O)c1c(C)oc2c1c(CN1CCN(C(=O)OCC)CC1)c(O)c1ccccc12`: the inhibition is 25.1%. Take `COc1cccc(-n2c(SCC(N)=O)nc3ccccc3c2=O)c1`: the inhibition was 2.2%.

For `O=Cc1cn(CCC(=O)O)nc1-c1cccc(Br)c1`, the inhibition was -4.6%. Take `COc1cc(C(=O)O/N=C2/C=CC(=O)C(C)=C2C)cc(OC)c1OC`: the inhibition was 35.6%. With `Cc1ccc(NS(=O)(=O)c2cc(NC(=O)c3ccc4c(c3)NC(=O)CS4)ccc2C)c(C)c1` the figure was 41.1%; with `CN(C(=S)Nc1cccnc1)c1ccc(O)cc1`, 59.2% (active). With `CCSc1nnc(-c2ccccc2SC)o1` the figure was -75.6%; with `O=C(c1ccc([N+](=O)[O-])cc1)N1CCN(C(=O)c2ccco2)CC1`, 1.1%; with `O=[N+]([O-])c1ccc(N/N=C/c2cccc(O)c2O)c(S(=O)(=O)N2CCOCC2)c1`, 16.7%. Under `CCCC(c1c(C)n(C)n(-c2ccccc2)c1=O)c1c(C)n(C)n(-c2ccccc2)c1=O` stands 3.4%. Take `Cc1ccc(/C=N/N(C)C2=NS(=O)(=O)c3ccccc32)o1`: the inhibition was 107% (active).

With `Cc1ccc(S(=O)(=O)N2CCC(C(=O)N[C@H](C(=O)NCc3ccco3)C(C)C)CC2)cc1`, the inhibition was -3.1%. With `O=C(NN=C1CCCC1)c1sc2ccccc2c1Cl` the figure was -19.6%.

On to `O=C(CCn1ccnc1)Nc1ccc2ccccc2c1`, for which the inhibition is 13.1%. With `CCOC(=O)c1sc(N)c(C(=O)Nc2ccccc2)c1C` the figure was 44.4%; with `C[C@@](Cc1ccc(O)c(O)c1)(NN)C(=O)O`, 12.9%. Under `CN1CCc2c(C#N)c(N3CCCCC3)nc(NCc3ccccc3)c2C1` stands 26.6%; under `COc1ccc(NS(=O)(=O)c2ccc(N3CCOCC3)c(NC(=O)c3ccc(F)cc3)c2)cc1`, 11.8%; under `Cc1ccc(C2CC(=O)N3CN(Cc4ccco4)CSC3=C2C#N)cc1` (stereo not given), 29.7%. With `Oc1ccc2ccccc2c1/C=N/c1nccs1` the figure was 39.6%; with `Cc1ccc(C(=O)N(C)c2ccc(OCC(=O)N3c4ccc(C)cc4C4CN(C)CCC43)cc2)cc1` (stereo not given), 1.9%.

For `Cc1onc(-c2ccccc2)c1C(=O)Nc1nnc(COc2ccc(Cl)cc2)s1`, the inhibition is 76.2% (active). With `COC(=O)c1cc(=O)nc2sc(-c3ccccc3)nn12` the figure was -2.3%.

`Cc1cc(C(=O)N/N=C/c2cccc([N+](=O)[O-])c2O)n[nH]1`: the inhibition is 52.3% (active). Under `Cc1ccc2c(C(=O)CN3CCN(c4ccccc4)CC3)c(C)[nH]c2c1` stands -4.7%. `O=c1[nH][nH]c(-c2ccccc2)c1C=Nc1ccc(Cl)cc1`: the inhibition is -4.3%. With `CC(C)C(=O)NCCc1nc2ccccc2n1CCOc1ccccc1` the figure was -1.6%. On to `CCOC(=O)c1sc(NC(=O)CSc2n[nH]c(-c3ccc(Cl)cc3Cl)n2)c(C#N)c1C`, for which the inhibition was 25.2%.

Turning to `O=C(O)c1ccc(NC2=C/C(=N/S(=O)(=O)c3ccccc3)c3ccccc3C2=O)cc1`, the inhibition was -68.7%. With `COc1cc(OC)cc(C(=O)NNC(=S)Nc2ccc(S(N)(=O)=O)cc2)c1` the figure was -10.4%; with `COc1ccc(NC(=S)Nc2ccc3snnc3c2)cc1`, 25%; with `Cc1ccc(N=c2ssnc2Cl)cc1`, 75.1% (active). Under `CCOC(=O)N1CCC(NC(=O)CCC(=O)N2CC(C)Oc3ccc(Cl)cc32)CC1` (stereo not given) stands 19.2%; under `Cn1cc(CNCc2cnc3ccccn23)c(-c2ccc(Oc3ccccc3)cc2)n1`, 4.9%; under `CSc1ccccc1NC(=O)CN(C)Cc1ccc(Br)cc1`, 16%. Under `N=C1C(c2ccccc2)=C(O)CN1c1cccc(S(N)(=O)=O)c1` stands 10.1%; under `Cc1c(Br)c([N+](=O)[O-])nn1CC(=O)Nc1ccccn1`, 7.8%; under `Cn1c(SCC(=O)N2CCc3ccccc32)nnc1-c1ccc(S(=O)(=O)N2CCCC2)cc1`, 18.8%. `COc1ccc(CC(NC(C)=O)C(=O)NC2CCN(C(=O)NCc3ccccc3)CC2)cc1OC` (stereo not given): the inhibition was -4.4%. With `CCOC(=O)c1c(-c2ccccc2)cn2ccccc12` the figure was 53.7% (active). With `C=CCNC(=O)/C(=C/c1ccccc1OCC)NC(=O)c1ccccc1` the figure was 3.5%. With `COC(=O)c1cc(=O)nc2sc(-c3cccs3)nn12` the figure was 7.5%. Regarding `C/C=C/C(=O)N1c2ccccc2C(C)=CC1(C)C`, the inhibition is -2.5%. With `CC1=CC(=O)C=C(C)C1=NOC(=O)/C=C\c1ccccc1` the figure was 17.8%; with `COc1ccc(N/C=C2/CCCCC2=O)cc1`, 18.1%; with `CC1(C)Cc2c(sc(N)c2C#N)C(C)(C)N1`, 11.6%. For the compound `Cc1nn(CC(=O)Nc2nccs2)c(C)c1[N+](=O)[O-]`, the inhibition is -3.9%. As to `Cc1ccccc1N=Cc1c(O)n(-c2nccs2)c(=O)c2ccccc12`, the inhibition was 0.5%. Turning to `COc1ccc2cc(/C(C)=N/NC(=O)C3CC3)ccc2c1`, the inhibition is -1.6%. Turning to `COc1ccc(S(=O)(=O)N2CCOCC2)cc1NC(=O)CN1CCCCCC1`, the inhibition is -4.3%. As for `CCOC(=O)c1sc(=S)n(-c2ccccc2)c1N`, the inhibition was -2.1%. Under `O=S(=O)(Nc1cc(Sc2cccc3cccnc23)c(O)c2ccccc12)c1ccccc1` stands 9.2%; under `Cc1cc(Oc2ccccc2)nc(SCC(N)=O)n1`, -2%. Take `O=[N+]([O-])c1cccc(-c2nc3ccc([N+](=O)[O-])cc3[nH]2)c1`: the inhibition is -13.7%. Under `C=CCn1c(C)nc2ccccc2c1=O` stands 10%; under `Cc1cc(=O)c2c(O)c(O)ccc2o1`, 77.7% (active).

`COc1ccc(C(O)c2nccn2Cc2ccccc2)cc1OC` (stereo not given): the inhibition was 9.1%. With `O=c1cc(-c2ccccc2Cl)oc2cccc(O)c12` the figure was -9.9%; with `Fc1ccccc1NC(=S)Nc1cccc2cnccc12`, 33.9%. Turning to `CC(=O)N(Cc1ccc(Br)cc1)c1cccc(C)c1C`, the inhibition is 5.3%. Consider `O=[N+]([O-])c1cc(/C=N/n2c(-c3ccncc3)n[nH]c2=S)ccc1Cl`, for which the inhibition was 2.2%.

Take `O=C(N/N=C\c1ccc(-c2ccccc2[N+](=O)[O-])o1)C1COc2cc3ccccc3cc2O1` (stereo not given): the inhibition is 70.2% (active). With `Cc1cccc(OC(=O)c2cncc(Br)c2)c1` the figure was -2.9%; with `COCC(=O)Nc1nc2ccc(C)cc2s1`, 4.3%. Under `COc1ccc(C2CC(=O)N3CN(Cc4ccco4)CSC3=C2C#N)cc1` (stereo not given) stands 59.1% (active); under `c1cc2ccc3ccc(CN4CCOCC4)c4ccc(c1)c2c34`, -2.6%; under `CN(C)S(=O)(=O)N1CCC(CO)(Cc2cccc(C(F)(F)F)c2)CC1`, 3%. Under `CC(C)CC(c1nnnn1Cc1ccc2c(c1)OCO2)N1CCC(C(N)=O)CC1` (stereo not given) stands 7.2%.

For `O=C1N2CCCc3cccc(c32)C12Nc1ccccc1S2` (stereo not given), the inhibition was 22.1%. Turning to `CCOC(=O)c1c(C)oc2c1c(CN1CCN(CCO)CC1)c(O)c1ccccc12`, the inhibition was 57.7% (active). In the case of `CCOC(=O)c1sc(=S)n2c1[nH]c(=O)c1ccc(C(=O)OC)cc12`, the inhibition was 68.6% (active). As for `CCOC(=O)CN1CCc2c(C)nc3c(-c4ccc(OC)c(OC)c4)cnn3c21`, the inhibition is 20.1%.

For the compound `CCOC(=O)c1c(C2COc3ccccc3O2)csc1NC(=O)c1ccco1` (stereo not given), the inhibition was 55.5% (active). Under `CC(C)(CO)NC(=O)CC1C(=O)NCCN1CC(c1ccccc1)c1ccccc1` (stereo not given) stands -1.4%; under `O=C(NC1CC1)C1CCN(c2ncnc3c2sc2cccc(F)c23)CC1`, 7.9%. Under `Fc1ccc(NC(=S)Nc2ccc3nccnc3c2)cc1` stands 56.3% (active).

As to `S=C(Nc1cccnc1)Nc1cccc2cnccc12`, the inhibition is 47.5%. Under `CN(c1nnc(N)s1)C1CCCCC1` stands -8.5%. `Cc1sc(NC(=O)COc2ccccc2)c(C#N)c1-c1ccccc1`: the inhibition was 4.5%. With `CCNc1nc(CSc2ccccc2)nc2sc(C)c(C)c12` the figure was 30.5%; with `CCc1ccc(C(=O)COC(=O)c2nn(C)c(=O)c3ccccc23)cc1`, -3.7%. With `Cc1[nH]n(-c2ccccc2)c(=O)c1C=Nc1ccc(S(=O)(=O)N(C)C)cc1` the figure was -3.8%; with `COc1ccccc1N1CCN(CCCCOc2cccc3ccccc23)CC1`, -10.7%. As for `O=[N+]([O-])c1ccc(N/N=C/c2ccc(O)c(O)c2O)c(S(=O)(=O)N2CCOCC2)c1`, the inhibition is 82.3% (active). Turning to `Cc1ccc(-c2nnc(SCC(=O)NC3CCS(=O)(=O)C3)nc2-c2ccc(C)cc2)cc1` (stereo not given), the inhibition was 3.8%. For the compound `CCOc1ccccc1NC(=O)NCc1cccnc1`, the inhibition is 0.3%.

With `CCOc1ccccc1C(=O)Nc1cc(Cl)ccc1O`, the inhibition is 14.5%. With `Cc1nnc(Sc2cc(NCCCO)c([N+](=O)[O-])c3nonc23)s1` the figure was 31.1%. With `CC(C)CC(C(=O)NC1CCCCC1)N(Cc1cccs1)C(=O)c1snc(C(N)=O)c1N` (stereo not given) the figure was 101% (active); with `OC1(c2ccc3ccccc3c2)CCN(Cc2ccccc2)C1` (stereo not given), -11.8%. Under `CCOC(=O)c1sc(NC(=O)CSc2n[nH]c(-c3ccncc3)n2)c(C#N)c1C` stands -4.9%; under `CCCc1cc(=O)[nH]c(SCc2ccccc2)n1`, 13.6%. With `COc1ccc(OCc2n[nH]c(=S)n2N)cc1`, the inhibition is 80.7% (active). For the compound `O=C(C1CCN(S(=O)(=O)c2cccc3cccnc23)CC1)N1CCN(c2ccccc2)CC1`, the inhibition is 13.6%.

What is called inhibition is the relative decrease from the control value, in per cent.
